Source: PubChem BioAssay (EPA / NIEHS)
The source made the active and inactive calls. Rule for the calls: active = hit-call score of the fitted dose curve at least 0.9, where 1 is the maximum; inactive = score below 0.9.

experiment: CCTE_Mundy_HCI_Cortical_Synap_Neur_Matur_NeuriteLength: CCTE's Synaptogenesis and Neurite Maturation Assay in rat cortical cells for Neurite Length, Mundy Lab (AID 2284214)
Protocol: CCTE_Mundy_HCI_Cortical_Synap&Neurite_Matur is a multiplexed, cell-based-readout assay that uses rat primary cortical cells with measurements taken at 288.33 hours after chemical dosing in a microplate: 96-well plate.CCTE_Mundy_HCI_Cortical_Synap_Neur_Matur_NeuriteLength is one of eight components of the CCTE_Mundy_HCI_Cortical_Synap&Neurite_Matur assay. It measures synaptogenesis and neurite maturation related to neurite length using High Content Imaging of fluorescently labelled markers.[…] Using a type of morphology reporter, loss -of-signal activity can be used to understand developmental effects.
Cells are plated onto 96 well plates and allowed 2 hr for attachment to the substrate. At days in vitro (DIV) 5, Cytosine Arabinoside (AraC) is added to arrest glial cell growth. Chemicals are dosed and a media change is performed at DIV 7 of differentiation and is continued through DIV 12 when the experiment is terminated. Cells are fixed with […] and Hoechst Dye. Cells are stained using Millipore Mouse anti-MAP2MAB3418 (1:800) and Millipore Rabbit anti-Synaptophysinsc-1750 (1:250) primary antibodies and Alexa Fluor-488 goat anti-mouse and AlexaFluor-546 goat anti-rabbit secondary antibodies to label neuronal cell nuclei, synapses and neurites. A Cellomics ArrayScan VTi HCS Reader is used for automated image acquisition and analysis of neurite outgrowth.

SMILES | AC50 | outcome
[O]=[V]([OH])([OH])[OH] | 27 µM (active) | 
CC(CNC(=S)[S-])NC(=S)[S-].[Zn+2] (stereo not given) | 50 µM (active) | 
C[C@@H]1CC[C@@H](C(C)(C)O)[C@H](O)C1 |  | inactive
CC(=O)N[C@@H](CC(=O)O)C(=O)O |  | inactive
O=C1CC2(CCCC2)CC(=O)N1CCCCN1CCN(c2ncccn2)CC1 |  | inactive
CCCCCC=C(C)C(CC)CCO (stereo not given) |  | inactive
CC(C)O |  | inactive
C[C@@H]1CCO[C@H]2Cn3cc(C(=O)NCc4ccc(F)cc4F)c(=O)c(O)c3C(=O)N12 |  | inactive
F |  | inactive
BrC1CC(Br)CC(Br)CC(Br)CC(Br)CC(Br)C1 (stereo not given) | 4.04 µM (active) | 
CCCCCC(C)(CC)C(=O)NC (stereo not given) |  | inactive
Cc1[nH]n(C)c(=O)c1C(=O)c1ccc(C(F)(F)F)cc1S(C)(=O)=O |  | inactive
CC(C)c1nn(C(=O)NC(C)(C)C)c(=O)n1N |  | inactive
CCc1ccccc1 |  | inactive
CN(C)CCCn1cc(C2=C(c3c[nH]c4ccccc34)C(=O)NC2=O)c2ccccc21 |  | inactive
